Assay outcomes from PubChem.
Autofluor counter: flagged as autofluorescent in microsphere protease counterscreen | AID 624483 | fluorescence intensity (test concentration not listed) | compound autofluorescence counterscreen, microsphere flow cytometry; active compounds read high | 360,000 compounds, 3.1% hits; in the data active means fluorescence intensity above about 16000
BoNT-F LC inh: BoNT/F light chain protease inhibitors, primary screen, biochemical, flow cytometry, MLPCN library; Botulinum neurotoxin type F light chain protease (Clostridium botulinum); Multiplex microsphere protease cleavage assay; inhibition, % at 10 µM; 360,000 compounds, 0.22% hits; AID 588497, 2011; in the data active means inhibition above about 35%, passing the limit was not always enough; further: plate controls were buffer without enzyme for full effect and enzyme alone for no effect
BoNT-A LC inh2: BoNT/A light chain protease inhibitors, primary screen, biochemical, flow cytometry, MLPCN library | Botulinum neurotoxin type A light chain protease (Clostridium botulinum A str. ATCC 3502) | multiplex microsphere protease substrate cleavage | inhibition, % at 10 µM | 360,000 compounds, 0.17% hits | AID 588499, 2011; further: plate controls were buffer without enzyme for full effect and enzyme alone for no effect
MazEF act: activators of E. coli MazEF toxin-antitoxin RNase, primary screen, biochemical, fluorescence, uHTS | FAM/BHQ RNA-DNA oligo cleavage fluorescence, 5 h | 350,000 compounds, 0.32% hits | Endoribonuclease toxin MazF (Escherichia coli (strain K12)), P0AE70 | AID 504720, 2011 | activation, % at 20 µM; in the data active means activation above about 50%
Target sequence (P0AE70 whole entry, looked up): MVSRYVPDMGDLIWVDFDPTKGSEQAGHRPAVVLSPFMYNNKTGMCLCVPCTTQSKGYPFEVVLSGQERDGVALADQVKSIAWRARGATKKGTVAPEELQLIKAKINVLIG
PriA SSB inh: inhibitors of Klebsiella pneumoniae PriA binding to SSB C-terminal tail, primary screen, biochemical, AlphaScreen | AlphaScreen SSBct-PriA binding, biotinylated peptide | inhibition, % at 33 µM | 430,000 compounds, 0.6% hits | AID 1272365, 2023; in the data active means inhibition mostly above about 37%, no sharp cut-off; inactive means mostly below about 20%;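 further: plate controls were negative control peptide for no effect and reference peptide for full effect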
Anthrax LF inh2: Bacillus anthracis LF protease inhibitors, primary screen, biochemical, multiplex microsphere, MLPCN library; Lethal factor (Bacillus anthracis), P15917; multiplex microsphere protease cleavage assay; inhibition, % at 10 µM; 360,000 compounds, 0.12% hits; further: plate controls were buffer without enzyme for full effect and enzyme alone for no effect
BoNT-A LC CP2: BoNT/A light chain protease inhibitors, confirmation, biochemical, flow cytometry, cherry pick 2; 150 compounds, 10% hits; shares compounds with BoNT-A LC inh2; inhibition, % at 10 µM; multiplex microsphere protease cleavage assay; in the data active means inhibition above about 24%
Anthrax LF CP2: Bacillus anthracis LF protease inhibitors, confirmation, biochemical, multiplex microsphere; 150 compounds, 7% hits; multiplex microsphere protease cleavage assay; shares compounds with BoNT-A LC inh2; inhibition, % at 10 µM; in the data active means inhibition above about 25%
BoNT-F LC CP2: BoNT/F light chain protease inhibitors, confirmation, biochemical, flow cytometry, cherry pick 2. inhibition, % at 10 µM. multiplex microsphere protease cleavage assay. 150 compounds, 7% hits. shares compounds with BoNT-A LC inh2; in the data active means inhibition above about 25%
Starred values were filed as active, the others as inactive. Rows were chosen to be rich in hits. Some 3.3% of all compounds tested hit in one or more screens of this group. Unless noted, no stated cut-off is given here; in the data, active means inhibition above about 30%; inconclusive means no clear call, values can overlap the other calls; inactive means below that.

CCOc1ccc(CC(=O)NCc2ccc3c(c2)cc(C)n3C)cc1 was read as Autofluor counter 2221, BoNT-F LC inh -29, BoNT-A LC inh2 81*, MazEF act 10, PriA SSB inh 6, Anthrax LF inh2 -8, BoNT-A LC CP2 3, Anthrax LF CP2 -1 and BoNT-F LC CP2 5.
Screening CC1CCN(c2ccc3c(c2)S(=O)(=O)c2cccc(C(=O)NC4CCCCC4)c2C3=O)CC1 returned Autofluor counter 4303, BoNT-F LC inh 6, BoNT-A LC inh2 8, MazEF act -86, PriA SSB inh 9, Anthrax LF inh2 11, BoNT-A LC CP2 5, Anthrax LF CP2 6 and BoNT-F LC CP2 16.
For Cc1ccc(NC(=O)Cn2c(=O)n(C(C)C)c(=O)c3nscc32)cc1F the results were PriA SSB inh -4.
O=C(NCc1ccsc1)C1CC(=O)N(c2ccccc2)C1 (centres undefined) was read as PriA SSB inh -2.
COc1cc(/C=C2\SC(=S)N(CCC(=O)Nc3ccccn3)C2=O)cc(OC)c1OC was read as Autofluor counter 4556, BoNT-F LC inh 12, BoNT-A LC inh2 14, MazEF act 9, PriA SSB inh 7 and Anthrax LF inh2 20.
Cc1cc2ccccc2n1CCNC(=O)C1CC1 was read as Autofluor counter 3417, BoNT-F LC inh 23, BoNT-A LC inh2 69*, MazEF act -22, PriA SSB inh -3, Anthrax LF inh2 44*, BoNT-A LC CP2 9, Anthrax LF CP2 10 and BoNT-F LC CP2 4.
For COc1ccc(C(=O)NCc2ccc3c(c2)cc(C)n3C)cc1 the results were Autofluor counter 1203, BoNT-F LC inh -82, BoNT-A LC inh2 95*, MazEF act 5, PriA SSB inh -5, Anthrax LF inh2 -37, BoNT-A LC CP2 8, Anthrax LF CP2 9 and BoNT-F LC CP2 13.
Screening Cc1cc2ccccc2n1CCNC(=O)C1CCCCC1 returned Autofluor counter 2400, BoNT-F LC inh -27, BoNT-A LC inh2 96*, MazEF act -5, PriA SSB inh 30, Anthrax LF inh2 27, BoNT-A LC CP2 4, Anthrax LF CP2 2 and BoNT-F LC CP2 6.
Screening CN(c1ccccc1C(=O)N1CCCC1)S(C)(=O)=O returned Autofluor counter 4702, BoNT-F LC inh inconclusive, BoNT-A LC inh2 -1, MazEF act -2, PriA SSB inh -7 and Anthrax LF inh2 -7.
`CC1CCN(c2ccc3c(c2)S(=O)(=O)c2cccc(C(=O)NCc4ccc(F)cc4)c2C3=O)CC1` gave Autofluor counter 3007, BoNT-F LC inh -1, BoNT-A LC inh2 8, MazEF act active, PriA SSB inh -5, Anthrax LF inh2 3, BoNT-A LC CP2 5, Anthrax LF CP2 2 and BoNT-F LC CP2 -1.
Screening O=C1CCCc2nc(N3CCN(c4ccccc4)CC3)ncc21 returned Autofluor counter 3399, BoNT-F LC inh 17, BoNT-A LC inh2 0, MazEF act 4, PriA SSB inh 2 and Anthrax LF inh2 3.
CN(C)C(CNc1ccc(S(C)(=O)=O)cc1[N+](=O)[O-])c1ccccc1 (centres undefined) was read as Autofluor counter 6131, BoNT-F LC inh -2, BoNT-A LC inh2 -2, MazEF act -33, PriA SSB inh 4 and Anthrax LF inh2 -5.
